These results are taken from PubChem BioAssay (NCI).

The panel holds about 83,000 compounds, 20% with a hit somewhere; the sample as a whole holds those more often.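 96-well plates, one dose, 48 hours. Percent growth reported; active if below 10.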 Values without a mark were called inactive. Active and inactive are the calls of the source.

The test deals with MDA-MB-468 breast. The test is described as follows: NCI-60 one-dose screen, 48 h (100 = growth as untreated, 0 = no growth, -100 = all killed). The conditions noted are these: 10 µM unless noted.
On to `O=C(O)Cc1ccc2c(c1)Cc1cccnc1O2`, for which the growth is 97.1%. As to `Nc1ncc(-c2ccc3ncnc(Nc4cccc(Cl)c4F)c3c2)cn1`, the growth is -5.52% (active). The result for `CSC(SC)=C(C#N)c1nc2ccccc2s1` reads 43.8%; that for `COC(=O)[C@@]12CC[C@@H](C)[C@]3(C[C@@H](c4ccoc4)OC3=O)[C@H]1CC[C@@H]1O[C@@]12C`, 106%; that for `CC(C)c1ccc(NCc2cn(-c3ccc(C(=O)O)cc3)nc2-c2cc(C(F)(F)F)cc(C(F)(F)F)c2)cc1`, 102%. The figure for `COc1ccc(C(=S)N2CCN(c3ccccc3Cl)CC2)cc1OC` is 92.1%; for `CNc1ccc(-c2cc(=O)oc3ccc(Cl)cc23)cc1` it is 39.5%; for `O=C1c2ccccc2C2(c3ccc(O)cc3)c3ccccc3Oc3cccc1c32` (configuration not stated) it is -8.79% (active).

With `COc1cc(CCn2nnc3c(NCCCCO)ncnc32)cc(OC)c1`, the growth was 93.5%. The result for `Oc1ccc(Nc2ncnc3c2sc2ncccc23)cc1` reads 21.3%. Take `O=C(Nc1cccc(Br)c1)Oc1ccc(Cl)c2cccnc12`: the growth is -9.1% [100 µM] (active). The figure for `C=C(C)[C@@H]1CC[C@]2(COC(C)=O)CC[C@]3(C)[C@H](CC[C@@H]4[C@@]5(C)CCCN(C(C)=O)C(C)(C)[C@@H]5CC[C@]43C)[C@@H]12` is -49.5% (active). The figure for `CCCCCCNC(=O)Oc1ccc(/C(=C(\C)c2ccc(Cl)cc2)c2ccc(OCCN(C)C)cc2)cc1` is 84.3%; for `CN1CCN(Cc2ccc(NC(=O)c3cncc(C#Cc4cnc(N)c5cnccc45)c3)cc2C(F)(F)F)CC1` it is 6.98% (active); for `CN1CCN=C1c1ccc(NC(=O)c2ccc(C(=O)Nc3ccc(C4=NCCN4C)cc3)cc2)cc1` it is 81.2%. The result for `O=C(/C=C/c1c(Cl)nc2sccn12)c1ccc(F)c(F)c1` reads 35.4%; that for `CCCCCCCCCCC/C=C\C[C@H](O)C/C=C1/C(=O)C=C[C@@H]1C/C=C\CCCC(=O)OC`, -46.3% (active); that for `O=C(O)c1cn(C2CC2)c2cc(N3CCN(C(=O)N4CCOCC4)CC3)c(F)cc2c1=O`, 103%. `C[C@@H]1CC2C3C[C@H](F)C4=CC(=O)C=C[C@]4(C)[C@@]3(F)[C@@H](O)C[C@]2(C)[C@@]1(O)C(=O)CO` (some centres not stated): the growth is 102%.

Consider `CC(C)N(CCCC#N)C(C)C`, for which the growth was 104%. The result for `Cc1nc2c(-c3cnc(N)nc3)nc(N3CCOCC3)nc2n1C(C)C` reads -34.6% (active); that for `Cc1cnc(Nc2ccc(OCCN3CCCC3)cc2)nc1Nc1cccc(S(=O)(=O)NC(C)(C)C)c1`, -16.6% (active); that for `C=CC(=O)Nc1cc2c(Nc3ccc(F)c(Cl)c3)ncnc2cc1C#CC(C)(C)N1CCN(C)CC1`, -61.1% (active). The figure for `C=C(C)C(=O)O[C@H]1C[C@@]2(C)OC(=CC2=O)[C@H](C)[C@H](O)[C@H]2OC(=O)C(=C)[C@@H]21` is 24.7%; for `O=c1[nH]ccc2nc(N3CCC(O)CC3)nc(Nc3ccc(N4CCOCC4)cc3)c12` it is 159%. The result for `CCN(CC)CCCOC(=O)Nc1ccccc1Cl` reads 107%; that for `O=[N+]([O-])c1ccc(C(c2ccccc2)c2ccccc2)cc1`, 101%; that for `COc1ccc(Nc2cc(NC(=O)CNc3cc(OC)c(Cl)c(OC)c3Cl)ncn2)cc1`, 80.8%. Turning to `COc1ccc(-c2cs/c(=N\N=C\c3ccc(O)cc3O)n2/N=C/c2ccc(O)cc2O)cc1`, the growth was -23.3% (active). Consider `NN1CCOC(c2ccccc2)C1` (configuration not stated), for which the growth is 113%. In the case of `COc1ccc(-c2nc3cc(C(=O)NC4CCCCC4)ccc3n2C2CCCCC2)cc1`, the growth is 109%. `Cc1cc2c(C(C)C)c(O)c(O)c(C=Nc3ccccc3[N+](=O)[O-])c2c(O)c1-c1c(C)cc2c(C(C)C)c(O)c(O)c(C=Nc3ccccc3[N+](=O)[O-])c2c1O`: the growth is 80.5%. The result for `COc1cccc(/C=N\NC(=O)c2ccncc2)c1O` reads 64.4%. The figure for `CCNC(=O)N1CCc2cc(OC)c(OCCc3ccc(OC)nc3)cc2C1c1ccc(OC)cc1C` (configuration not stated) is 26.7%; for `C/C(=N\NC(N)=O)c1c(O)sc(=O)[nH]c1=O` it is 97.4%. The figure for `COc1ccc(-c2nc([C@@H](C)Sc3nc(N)cc(N)n3)c(C)s2)cc1OCCN1CCOCC1` is 92.7%; for `CCN(CC)c1ccc(/C=N/NC(=O)CSc2nc3ccccc3c(=O)n2CCc2ccc(S(N)(=O)=O)cc2)c(O)c1` it is -7.72% (active).
